Drawing on PubChem BioAssay (NCI), this text covers growth for 40 compounds.

About 83,000 compounds went through this panel and 20% of them were active in at least one assay; those are over-represented in the sample as a whole.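 Each cell line was grown in a 96-well plate and treated with one concentration of compound for 48 hours. Values below 10 were considered active.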 Active and inactive are the calls of the source.

In the first experiment the test system is SF-268 CNS. Briefly: NCI-60 one-dose screen, 48 h (100 = growth as untreated, 0 = no growth, -100 = all killed). To be noted: 10 µM unless noted.
Consider `N/C(=N\C(N)=N\c1nc2ccccc2s1)c1ccnc(Cl)c1`, for which the growth is 61.5% (inactive). For the compound `COc1ccc(NS(=O)(=O)N2CCCCC2)cc1`, the growth is 98.9% (inactive). Still for that read-out and setting: the value for `C=C1CCC2C(C)(COC(=O)CC)C(OC(=O)CC)CCC2(C)C1C/C=C1/C(=O)OCC1OC(=O)CC` (stereo not drawn) was 39.4% (inactive). Still for that read-out and setting: the value for `Cc1[nH]ccc2cc3nc4ccccc4c3cc12` was 40% (inactive); that for `CC(C)=CCCC(C)c1ccc(C)c2c1OCN(CC1CCNCC1)C2` (stereo not drawn) was 93% (inactive); that for `COc1ccc2c(c1)sc1nc(-c3ccc(N(C)C)cc3)cn12` was 93.1% (inactive).

On to `COc1cc(/C=C/C(=O)C(C(=O)/C=C/c2ccc(OC(=O)CCNc3nnc(C)s3)c(OC)c2)C(=O)CCNc2nnc(C)s2)ccc1OC(=O)CCNc1nnc(C)s1`, for which the growth is 19.8% (inactive).

For the compound `O=C(O)c1ccc2cccnc2c1O`, the growth was 21.6% (inactive). With `CC[C@@H](c1ccc(O)c(O)c1)[C@@H](CC)c1ccc(O)c(O)c1`, the growth is 98% (inactive). Turning to `Cc1ccc(NC(=O)c2sc3nc4c(cc3c2N)C(=O)CCC4)cc1`, the growth was 110% (inactive). Turning to `CCOC(=O)/C=C1/SC(=Nc2ccc(C#N)cc2)N(Cc2ccco2)C1=O`, the growth is 73.2% (inactive).

Regarding `COP(=O)(OC)C(c1ccc(O)cc1)(c1ccc(O)cc1)c1ccc(O)cc1`, the growth is 106% (inactive).

Consider `COc1ccccc1-n1c(-c2ccc(O)cc2C)cn2c3c(=O)[nH]c(=O)n(C)c3nc12`, for which the growth is 86.4% (inactive).

For another experiment, the system named is SF-295 CNS. The description is as above. The note with it: 10 µM unless noted.
Turning to `COc1ccc2ncccc2c1Cc1c(OC)ccc2ncccc12`, the growth is 63.9% (inactive). On to `COc1cc(C2CC(C3C(=O)N(C)C(=O)N(C)C3=O)=NN2c2cc(Cl)cc(Cl)c2)cc(OC)c1OC` (stereo not drawn), for which the growth was 84.4% (inactive). Take `Cc1sc2nc(NCc3ccccc3)[nH]c(=O)c2c1C`: the growth is 52.4% (inactive). On the same count and under the same terms, for `Cc1cc2c(cc1C)[n+](Cc1ccc3ccccc3n1)cn2Cc1ccc2ccccc2n1` the value was 5.16% (active); for `COc1cc(/C=C2\CN(S(=O)(=O)c3ccc(C)cc3)C/C(=C\c3cc(CN4CCOCC4)c(O)c(OC)c3)C2=O)cc(CN2CCOCC2)c1O`, -34.1% (active); for `O=C1NCCc2c1noc2-c1ccccc1`, 97.8% (inactive). Consider `C[C@]12CCC(=O)C=C1CC[C@H]1[C@@H]3C[C@@H](O)[C@](O)(C(=O)CO)[C@@]3(C)C[C@H](O)[C@@]12F`, for which the growth is 104% (inactive). Take `C/C(=C\CCc1ccsc1)CC/C=C(\C)CCCN1CCSCC1`: the growth was 82% (inactive). The same measure, in the same setting: the value for `COC(=O)Nc1ccc2ccc3c(NC(=O)OC)ccc4ccc1c2c43` (tested in a mixture with another compound) was 48.2% (inactive). As for `O=C(Nc1nc2c(C(F)(F)F)cccc2s1)c1cc(Cl)ccc1O`, the growth is -21.2% (active). Consider `COc1cc(C2=NN(C=O)C(c3cccc(Nc4ccnc5cc(Cl)ccc45)c3)C2)cc(OC)c1OC` (stereo not drawn), for which the growth was 66.8% (inactive). Same read-out and setting: the value for `COc1cccc(-c2nc(-c3ccc(N)cc3)co2)c1` was 92.8% (inactive); that for `C[C@@H]1[C@H]2[C@H](C=C3[C@@H]4CC[C@H]5Cc6nc7c(nc6C[C@]5(C)[C@H]4C[C@@H](O)[C@@]32C)C[C@@H]2CC[C@H]3C4=C[C@@H]5O[C@@]6(CC[C@](C)(CO)O6)[C@@H](C)[C@@]5(O)[C@@]4(C)[C@H](O)C[C@@H]3[C@@]2(C)C7)O[C@]12CCC(C)(C)O2` was -63.4% (active). As to `O=C(CNC(=O)c1cccc2ccccc12)Nc1ccccc1Oc1cccc(O)c1`, the growth is 3.33% [5 µM] (active). For `CCN(CC)CCNCC(=O)Oc1ccc(/C=C/C(=O)CC(=O)/C=C/c2ccc(OC(=O)CNCCN(CC)CC)c(OC)c2)cc1OC`, the growth was 27.3% (inactive). For the compound `COc1ccc(-c2cc(-c3nnc(SCC(=O)Nc4ccc(C(C)=O)cc4)n3-c3ccccc3)c3ccccc3n2)cc1OC`, the growth is 98.7% (inactive). Take `COc1ccc2c(c1)[n+](=O)c(C(=O)/C=C/c1cc(OC)c(OC)c(OC)c1)c(C)n2[O-]`: the growth is 87.5% (inactive). As to `COc1ccc(-c2nc3sc4c(c3c(=O)[nH]2)CCCCCC4)cc1`, the growth was 43.6% (inactive).

Turning to `CC(=O)Nc1c(Cl)cc2c(c1Cl)Cc1cc([N+](=O)[O-])ccc1-2`, the growth is 81.8% (inactive). On the same count and under the same terms, for `CCN(CC)CCCCCCCNc1c2ccc(Cl)cc2nc2ccc(OC)cc12` the value was -51.6% (active); for `COc1cc(/C=C/c2cc(/C=C/c3ccc(O)c(OC)c3)n(C(=O)c3ccc(Cl)cc3)n2)ccc1O`, 48% (inactive).

With `Cc1n(Cc2ccc3ccccc3c2)c2ccccc2[n+]1Cc1ccc2ccccc2c1`, the growth was -37.6% (active). The same measure, in the same setting: for `CCn1cnc(C[C@H](NC(=O)[C@H](CCCCNC(=O)Nc2cc(C(F)(F)F)cc(C(F)(F)F)c2)NC(=O)Nc2cc(C(F)(F)F)cc(C(F)(F)F)c2)C(=O)OC)c1` the value was -97.4% [100 µM] (active); for `O=C(Nc1cccc(-n2cc(-c3ccncc3)c(-c3cc(O)cc(Cl)c3)n2)c1)Nc1ccc(Cl)c(Cl)c1`, -50.5% (active); for `Oc1ccc(/C=N/Nc2nc3ccccc3s2)c(O)c1`, 36.4% (inactive). On to `Cc1csc(C#Cc2cncc(O)c2)n1`, for which the growth was 121% (inactive).

With `COc1cc(/C=C/C(=O)CC(=O)/C=C/c2ccc(OC(=O)CCNC34CC5CC(CC(C5)C3)C4)c(OC)c2)ccc1OC(=O)CCNC12CC3CC(CC(C3)C1)C2`, the growth is 51% (inactive). Consider `N/C(=N\C(N)=N\c1nc2ccccc2s1)c1ccnc(Cl)c1`, for which the growth is 17.6% (inactive).

With `COc1ccc(NS(=O)(=O)N2CCCCC2)cc1`, the growth was 113% (inactive). As for `C=C1CCC2C(C)(COC(=O)CC)C(OC(=O)CC)CCC2(C)C1C/C=C1/C(=O)OCC1OC(=O)CC` (stereo not drawn), the growth is 56.7% (inactive).

On to `Cc1[nH]ccc2cc3nc4ccccc4c3cc12`, for which the growth was 20.1% (inactive). Same read-out and setting: the value for `CC(C)=CCCC(C)c1ccc(C)c2c1OCN(CC1CCNCC1)C2` (stereo not drawn) was 98.7% (inactive); that for `COc1ccc2c(c1)sc1nc(-c3ccc(N(C)C)cc3)cn12` was 98.7% (inactive); that for `COc1cc(/C=C/C(=O)C(C(=O)/C=C/c2ccc(OC(=O)CCNc3nnc(C)s3)c(OC)c2)C(=O)CCNc2nnc(C)s2)ccc1OC(=O)CCNc1nnc(C)s1` was 2.23% (active). For `O=C(O)c1ccc2cccnc2c1O`, the growth was 6.02% (active). The same measure, in the same setting: the value for `CC[C@@H](c1ccc(O)c(O)c1)[C@@H](CC)c1ccc(O)c(O)c1` was 130% (inactive); that for `Cc1ccc(NC(=O)c2sc3nc4c(cc3c2N)C(=O)CCC4)cc1` was 47.1% (inactive). For the compound `CCOC(=O)/C=C1/SC(=Nc2ccc(C#N)cc2)N(Cc2ccco2)C1=O`, the growth was 88.8% (inactive). Turning to `COP(=O)(OC)C(c1ccc(O)cc1)(c1ccc(O)cc1)c1ccc(O)cc1`, the growth is 82.7% (inactive).

For the compound `COc1ccccc1-n1c(-c2ccc(O)cc2C)cn2c3c(=O)[nH]c(=O)n(C)c3nc12`, the growth is 99.8% (inactive).
